Source: PubChem
Shown are actives, neighbours in structure and some others; about 5.8% of the full set was active somewhere.
KB-V1 cytotox – kills drug-selected multidrug resistant KB-V1 cells; KB-V1 MDR cells viability, CellTiter-Glo, 72 h; Potency, µM (series often up to 46.1 µM), actives largely listed as cytotoxic; 3.4% of 400,000 active; AID 1347076; note: % is set by controls: 0 for no effect and ±100 for the full control effect; nearly all actives have a fitted effect of over 60% in size
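Cells of the MDR subline KB-V1 are plated, dosed with compound at multiple concentrations, and incubated 72 h at 37 degrees C; CellTiter-Glo is then added and luminescence read after 10 min.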
KB-3-1 tox – kills parental KB-3-1 adenocarcinoma cells. KB-3-1 viability, CellTiter-Glo ATP luminescence, 72 h. Potency, µM (series often up to 46.1 µM), most hits filed as cytotoxic. 1.4% of 400,000 active; note: % is set by controls: 0 for no effect and ±100 for the full control effect; nearly all actives have a fitted effect of over 60% in size
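Parental KB-3-1 viability, qHTS format: 72 h compound exposure, 37 °C; CellTiter-Glo; media-only wells and DMSO plates as controls; concentration-effect fits on corrected data.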
12-LOX inh – ALOX12 (human) lipoxygenase inhibition; 1.1% of 580,000 active; P18054; AID 1671190; Potency, µM (doses to about 108 µM), without a hit: top-dose activity change, negative = inhibition, actives largely listed as inhibitors; purified 12hLO, xylenol orange hydroperoxide absorbance; note: % is set by controls: 0 for no effect and ±100 for the full control effect
Target sequence (P18054 whole entry, looked up): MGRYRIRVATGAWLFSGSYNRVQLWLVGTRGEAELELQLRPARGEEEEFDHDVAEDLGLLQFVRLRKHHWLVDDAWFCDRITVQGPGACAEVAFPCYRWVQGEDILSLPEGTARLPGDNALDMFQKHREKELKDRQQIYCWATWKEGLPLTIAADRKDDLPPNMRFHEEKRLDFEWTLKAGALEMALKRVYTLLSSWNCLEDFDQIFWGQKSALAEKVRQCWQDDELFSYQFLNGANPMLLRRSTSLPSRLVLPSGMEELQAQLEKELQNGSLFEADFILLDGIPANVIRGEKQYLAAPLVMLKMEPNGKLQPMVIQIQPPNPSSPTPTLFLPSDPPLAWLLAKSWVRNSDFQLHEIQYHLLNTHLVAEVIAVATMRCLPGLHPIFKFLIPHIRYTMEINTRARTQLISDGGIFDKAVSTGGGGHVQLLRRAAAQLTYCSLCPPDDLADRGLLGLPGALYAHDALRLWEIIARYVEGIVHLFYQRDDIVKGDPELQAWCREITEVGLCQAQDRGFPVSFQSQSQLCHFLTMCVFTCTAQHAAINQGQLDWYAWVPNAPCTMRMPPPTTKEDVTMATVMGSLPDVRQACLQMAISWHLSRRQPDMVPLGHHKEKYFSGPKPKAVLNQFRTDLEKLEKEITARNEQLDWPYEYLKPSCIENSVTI
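Purified human 12hLO at 150 nM in 25 mM Hepes, 0.01% Triton X-100, pH 7.0, preincubated 15 min at room temperature with compound. Reaction started with 40 uM arachidonic acid, 30 min at room temperature. Hydroperoxide measured by Fe-xylenol orange, 573/405 nm absorbance ratio.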
PINK1 expr mod – changes PINK1 expression; 0.2% of 410,000 active; Potency, µM (top dose mostly 76.6 µM), without a hit: at the top dose activation (PINK1 increase), hits mostly activators; PINK1 immunofluorescence, high-content cytometry, 24 h; active = well fitted activation curve with a large enough effect; inconclusive = small, poorly fitted or top-dose-only effect; cell line not stated here; note: % of control where 0% means no effect; nearly all actives have a fitted effect of over 65% in size
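PINK1 protein, normally rapidly degraded, was detected by immunofluorescence after 24 hour compound treatment of a stable cell line. Titration data (5 concentrations) came from laser-scanning cytometry, with CCCP-treated wells as controls.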
SW480 rerep – inducers of DNA re-replication in SW480 colon cancer cells; SW480 DNA re-replication, Hoechst DNA content imaging, 48 h; Potency, µM (titrated, usually from 46.1 µM), without a hit: at the top dose re-replication activation, hits mostly activators; 1.8% of 340,000 active; AID 624297; note: % of control where 0% means no effect; nearly all actives have a fitted effect of over 55% in size
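Image-based DNA-content assay: after two days of treatment, nuclei were labelled with the DNA dye Hoechst and imaged, and hits were compounds raising the count of nuclei showing high fluorescence intensity.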
MCF10A rereplic – inducers of DNA re-replication in MCF 10A breast cells; MCF 10A DNA re-replication, Hoechst nuclear intensity, 48 h; Potency, µM (top dose mostly 46.1 µM), for the others: at the top dose activity, positive = re-replication, usual class: activators; 2.9% of 350,000 active; note: % of control where 0% means no effect; nearly all actives have a fitted effect of over 50% in size
Active calls of the source: *; i = inactive; ? = inconclusive; · = no result shown; [ ] = dose if it differs, or a comment. Unless noted, calls come from the whole dose curve; as a rule, active = well fitted curve in the direction sought with a large enough effect; inconclusive = small, poorly fitted or top-dose-only effect, or another doubt; inactive = no such curve, though single readings can be large; an effect the other way counts as inactive or inconclusive. Potency is the fitted concentration of half-maximal effect.

SMILES	KB-V1 cytotox	KB-3-1 tox	12-LOX inh	PINK1 expr mod	SW480 rerep	MCF10A rereplic
O=C(CCSc1nc(-c2ccco2)cc(C(F)(F)F)n1)NCCc1ccccc1	?	i	328%	1%	-1%[9.22 µM]	?
O=C(N/N=C/c1cn(-c2ccccc2)nc1-c1cccs1)c1ccccc1F	21µM*	?	·	1%	?	?
CC(=O)Nc1ccc2nc(-c3ccncc3)[nH]c2c1	i	i	2%	1%	-11%	-3%
COc1ccc(C2=Nc3ccccc3OC2)cc1	?	i	45µM*	-2%	?	?
Cc1ccc(C)c(S(=O)(=O)N2CCN(C(=O)NC(C)CCc3ccccc3)CC2)c1 (centres undefined)	·	·	-16%	·	·	·
CCN1/C(=C/c2ccc3cc(C)ccc3[n+]2CC)Sc2ccc3sccc3c21	i	2.6µM*	·	?	26%	6%
CC/C(=N/NC(=O)C1CC1(c1ccc(C)cc1)c1ccc(C)cc1)c1ccccc1 (centres undefined)	·	·	19%	·	·	·
CC1(C)CC(=Cc2cc(O)ccc2[N+](=O)[O-])C(=O)c2ccccc21	?	?	·	20µM*	·	·
CC(=O)C1(O)Cc2c(O)c3c(c(O)c2C(OC2CC(N)C(O)C(C)O2)C1)C(=O)c1c(O)cccc1C3=O (centres undefined)	?	0.58µM*	·	-1%	?	2%
CCCCN(CCCC)CC(O)CN(c1cc([N+](=O)[O-])ccc1OC)S(=O)(=O)c1ccccc1 (centres undefined)	2.6µM*	?	-8%	11%	?	13%
Cc1cccc(NC(=S)NC2CCCCC2)n1	i	i	40µM*	2%	2%	-4%
CC(=O)C1=C(O)C(=O)N(CCc2c[nH]c3ccccc23)C1c1ccc(O)cc1 (centres undefined)	i	i	8.9µM*	1%	-2%	10%
Cc1c(C(=O)N2CCN(CCc3ccccc3)CC2)oc2ccccc12	13µM*	i	-16%	9%[38.3 µM]	1%	?
CC(C)(C)CC(=O)N(Cc1cccc(Br)c1)C1CC1	·	·	57%	·	·	·
Cc1ccn(-c2ccc([N+](=O)[O-])cc2)n1	i	i	-13%	-2%	21µM*	-183%[0.0737 µM]
Cc1cc(C)c2oc(C(=O)Nc3cccc(Cl)c3C)cc(=O)c2c1	·	·	-1%	·	·	·
CNc1n[nH]c(=S)s1	i	i	22µM*	-1%	-2%	-2%
COc1cc(=O)n2c(c1C(=O)Nc1ccc(Br)cc1F)CCCC2	·	·	20µM*	·	·	·
CC1CC(C)CN(C(=O)C(NS(=O)(=O)c2ccc(Br)s2)c2ccccc2)C1 (centres undefined)	i	i	-18%	8%	-97%	16µM*
CCCC(C)NC(=O)c1ccc(OC)c(S(=O)(=O)NCC)c1 (centres undefined)	·	·	24%	·	·	·
CCOC(=O)C1CCN(C(=S)Nc2cccc(C)c2)CC1	i	i	0%[57.4 µM]	·	23%	5%
CCn1c(=O)c(C(=O)NNC(=O)c2ccccc2F)c(O)c2ccccc21	10µM*	15µM*	24%	3%	?	?
O=C(N/N=C/c1cc(Br)cc(Br)c1O)c1ccncc1	i	i	?	4%	1µM*	?
COc1cc(C2C3=C(COC3=O)Oc3cc4c(cc32)OCO4)cc(OC)c1O (centres undefined)	?	?	-46%	-1%	?	?
O=C(COc1ncnc2ccccc12)Nc1cc(Cl)ccc1Cl	·	·	-3%	·	·	·
SMILES	KB-V1 cytotox	KB-3-1 tox	12-LOX inh	PINK1 expr mod	SW480 rerep	MCF10A rereplic
CCCCOc1ccc2c(C)c(C)c(=O)oc2c1C	·	·	0%	·	·	·
Cc1cccc(N2CC(C(=O)Nc3nnc(SCCN4CCOCC4)s3)CC2=O)c1 (centres undefined)	i	i	458%	2%	-3%	14%
CCOC(=O)N(O)c1ccc(C=Cc2ccccc2)cc1	21µM*	?	-16%	-6%	12µM*	?
COc1ccc(-c2ccc(SC)nn2)cc1	9.2µM*	8.2µM*	37%	-1%	-2%	-3%
CC(C)NC(=O)c1[nH]nc2c1CCc1ccccc1-2	i	i	·	1%	?	6%
Cc1c(C(=O)C(=O)N2c3ccc(F)cc3CCC2C)c2ccccc2n1C (centres undefined)	2.9µM*	2.9µM*	-7%	5%	7.3µM*	2.6µM*
Cc1cc(N2CCN(S(=O)(=O)c3ccccc3)CC2)c2ccccc2n1	?	i	0%	0%[38.3 µM]	?	3.7µM*
COc1ccc(N=Cc2c(O)c3ccccc3n2C(C)=O)cc1	?	i	-10%	25µM*	3%	?
O=C(O)c1ccc(-c2ccc(/C=N/Nc3ccc([N+](=O)[O-])cc3)o2)cc1	i	i	?	0%	18µM*	18µM*
COc1cc(S(=O)(=O)Nc2ccc3ccccc3c2)ccc1NC(C)=O	·	·	-30%	·	·	·
Cc1ccc(NC(=O)Cn2c(=O)c(C(F)(F)F)nc3ccccc32)cc1C	i	i	-28%	5%	·	·
C/C=C/C(=O)N1c2ccc(C)cc2C(C)=CC1(C)C	i	i	-4%	6%	3%	9%
O=C1c2c(nc(CNCc3cccc(Cl)c3)n2Cc2ccccc2)NCCN1Cc1ccccc1	·	·	41%	·	·	·
CCOC(=O)c1sc(NC(=O)c2cc(Cl)ccc2F)nc1C	·	·	3%	·	·	·
O=C(NNC(=S)Nc1cccc(C(F)(F)F)c1)c1ccc(Cl)cc1Cl	18µM*	?	?	?	?	13µM*
COc1ccc(OC)c(NC(=O)[C@H]2C[C@H](CCSC)N[C@]23C(=O)Nc2c(C)cc(Cl)cc23)c1	·	·	21%	·	·	·
COc1ccc(OC)c(/C=N/NC(=O)c2[nH]nc3c2CCc2ccccc2-3)c1	i	i	8%	0%	?	23µM*
CN(C)c1ccc(C=c2c3cc([N+](=O)[O-])ccc3n3c2cc(-c2ccccc2)[n+]3C)cc1	i	5.2µM*	7.9µM*	0%	7%	?
Cc1cccc(C(=O)NNC(=S)NC(=O)c2ccccc2)c1	i	?	122%	0%	-1%	4%
Cc1cc(C)c(S(=O)(=O)N2CCCCC2CCNC(=O)C(=O)NCC2CCCO2)c(C)c1 (centres undefined)	?	i	-7%	2%	-1%	6%
CN(Cc1nc2ccccc2c(=O)[nH]1)C(=O)COc1ccccc1Cc1ccccc1	i	i	22%	1%	4%	21µM*
COc1ccc(Nc2nc3ccccc3nc2NS(=O)(=O)c2cc(C)ccc2C)cc1	·	·	1%	·	·	·
O=C(COC(=O)c1cc2c(F)cccc2s1)NCC1CCCO1 (centres undefined)	·	·	19%	·	·	·
